This is a sample that favours compounds with a hit; in the whole collection about 13% have one here.
USP17 block = inhibitors of human USP17 deubiquitinase. Ubiquitin carboxyl-terminal hydrolase 17-like protein 5 (Homo sapiens), A8MUK1. purified USP17, Ub-rhodamine cleavage fluorescence, 3 h. inhibition, % at 50 µM. hit rate 6.5% among 47,000
USP30 block = inhibitors of human USP30 deubiquitinase. Ubiquitin carboxyl-terminal hydrolase 30 (Homo sapiens), Q70CQ3. purified USP30, Ub-rhodamine cleavage fluorescence. inhibition, % at 25 µM. hit rate 5.3% among 47,000
Target sequence (Q70CQ3 whole entry, looked up): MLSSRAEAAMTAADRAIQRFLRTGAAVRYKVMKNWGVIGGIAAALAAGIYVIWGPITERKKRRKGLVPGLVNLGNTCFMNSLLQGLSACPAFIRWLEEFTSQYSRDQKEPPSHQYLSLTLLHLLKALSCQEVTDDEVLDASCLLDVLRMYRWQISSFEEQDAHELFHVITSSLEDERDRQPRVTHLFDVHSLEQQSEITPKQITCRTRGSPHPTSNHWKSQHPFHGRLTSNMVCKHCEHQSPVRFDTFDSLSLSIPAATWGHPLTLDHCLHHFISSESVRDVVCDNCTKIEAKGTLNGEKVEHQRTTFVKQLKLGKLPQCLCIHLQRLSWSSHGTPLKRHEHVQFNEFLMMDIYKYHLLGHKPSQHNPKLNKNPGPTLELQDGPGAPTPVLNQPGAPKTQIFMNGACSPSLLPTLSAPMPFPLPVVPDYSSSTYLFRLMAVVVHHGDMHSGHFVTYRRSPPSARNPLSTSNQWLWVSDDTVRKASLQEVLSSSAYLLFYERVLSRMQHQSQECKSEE
USP28 block = inhibitors of human USP28 deubiquitinase | Ubiquitin carboxyl-terminal hydrolase 28 (Homo sapiens), Q96RU2 | purified USP28, Ub-rhodamine cleavage fluorescence, 30 min | inhibition, % at 25 µM | hit rate 3% among 47,000
USP8 inh = inhibitors of human USP8 deubiquitinase | AID 1645853, 2021 | purified USP8, Ub-rhodamine cleavage fluorescence, 30 min | inhibition, % at 20 µM | hit rate 4.2% among 47,000
* = called active by the depositor; i = inactive; · = no result given. Rule as the data show it: active = inhibition above about 30%; inactive = the rest.

SMILES	USP17 block	USP30 block	USP28 block	USP8 inh
c1ccc2c(c1)CCc1c-2nc2ccccc2c1N1CCOCC1	71.6*	-95.0	2.2	83.0*
Cc1ccc(NC(=O)N2CCCC(c3nc4c(cnn4C(C)C)[nH]3)C2)cc1 (stereo unspecified)	-6.4	0.1	-10.7	1.6
COc1ccc(N2CCN(c3c(CN4CCCC4)c(=O)oc4ccccc34)CC2)cc1	-0.1	2.9	-0.9	-1.3
O=C(NCc1noc(-c2ccccc2)n1)c1ccc(-c2noc(C3CC3)n2)cc1	32.4*	13.1	27.7	8.2
CNc1nc(C2CCN(C(=O)CN3CCCCCC3=O)CC2)nc2c1CN(C)CC2	6.4	1.0	6.3	9.9
O=C1CC(C(=O)Nc2ccccc2)N=C(N2CCN(c3ccccc3F)CC2)N1 (stereo unspecified)	2.4	33.2*	18.2	23.9
Cc1ccc2nc(-c3cccc(NC(=O)C(C)C)c3)[nH]c2c1	49.2*	20.7	26.3	64.9*
COc1cc(C#N)c(NC(=NCc2ccc(F)cc2)SC)cc1OC	53.4*	47.6*	35.1*	14.4
Cc1ccccc1NC(=O)Nc1cnc(N2CCCC2)nc1	-1.9	-4.5	-1.7	-6.5
Cc1sc2nc(C3CC3)n(C3CCN(C(=O)C4CC4)CC3)c(=O)c2c1C	22.5	32.7*	12.7	13.6
COc1ccccc1-c1nc(-c2cn(Cc3ccc(C)cc3)nn2)no1	8.4	30.2*	21.1	5.5
CC(Nc1ncnc2cc(-c3ccc(Cl)cc3)sc12)c1ccccn1 (stereo unspecified)	-18.8	-0.4	6.8	57.3*
Cc1ccc(NC(=O)Cn2cc(-c3nc(C4CC4)no3)ccc2=O)cc1C	18.0	-24.2	1.1	11.3
Cc1nnn2c1COCC(CNS(=O)(=O)c1cccc(F)c1)C2 (stereo unspecified)	0.0	-0.5	2.3	-28.3
CCn1c(SCC(=O)N2CCc3ccccc32)nnc1C1CC1	-9.5	·	·	0.2
O=C(COc1ccc(Cl)cc1)NCC(c1ccco1)N1CCOCC1 (stereo unspecified)	-31.6	-62.8	-15.5	14.5
Cc1ccc(C2CC(=O)C3=C(C2)Nc2ccccc2N(C(=O)c2ccccc2)C3c2ccccc2)cc1 (stereo unspecified)	25.9	42.5*	23.2	30.5*
COc1cc(NC(=O)c2cccnc2)ccc1NC(=O)c1cc2ccccc2o1	39.0*	-54.3	-19.4	-1.3
CCCCN1CC(C(=O)Nc2ccc(C(=O)Nc3ccc(F)c(Cl)c3)cc2)CC1=O (stereo unspecified)	52.0*	27.3	16.4	4.3
CCn1c(SCC(=O)N2CCc3ccccc32)nnc1-c1ccc2c(c1)OCCO2	57.9*	74.2*	4.1	-16.6
COc1ccc(C(=O)Nc2cc3c4c(c2)CC(=O)N4CCC3)cc1	5.4	-34.0	49.4*	-2.4
COc1ccc(-n2nc(C(=O)NCCc3ccccc3)cc2-c2cccnc2)cc1	-6.3	9.4	23.8	-1.9
CC(C)(C)c1ccc(NC(=O)c2ccc3c(c2)S(=O)(=O)N=C2CCCCCN23)cc1	0.1	-12.7	-4.8	-4.8
Cc1nc2ccn(Cc3ccccc3)c(=O)c2cc1C(=O)NC1CCCC1	2.0	2.0	-1.4	13.5
O=C1N[C@H]2OCC[C@H]2[C@H](C2CCN(C(=O)c3ccc(=O)[nH]c3)CC2)N1	-9.5	-20.0	-6.0	-46.9
SMILES	USP17 block	USP30 block	USP28 block	USP8 inh
CC(=O)N1CCc2cc(S(=O)(=O)NC(Cc3ccccc3)C(=O)NCc3ccc4c(c3)OCO4)ccc21 (stereo unspecified)	55.5*	53.9*	52.2*	12.7
CC(=O)Nc1nc2c(s1)CCc1ccccc1-2	20.1	10.1	39.3*	5.0
CCC(=O)Oc1ccc(C(=O)Nc2cccc(C(=O)O)c2)cc1	-2.6	7.6	-0.2	1.7
COC(=O)c1c(NC2CCCCC2)c2cc(F)ccc2[nH]c1=O	6.1	·	·	-4.1
O=C1N(CC2CCCCC2)CCN1c1ccc2c(c1)CCC2	31.0*	19.0	11.9	25.3
COCc1cc(=O)n2c(n1)N(Cc1cccc(C(F)(F)F)c1)CC2	-2.1	12.8	10.5	-5.8
Cc1ccc(-c2nc(NC(=O)Nc3ccc(Cl)cc3)sc2C)cc1	60.3*	14.9	-0.2	9.7
Cc1ccc(NC(=O)CCc2nnc(C(=O)Nc3ccccc3)s2)cc1C	39.2*	-65.7	0.2	-13.5
COc1cc(O)cc2c1C(=O)OC(C)CCCCCCC2 (stereo unspecified)	39.8*	37.5*	23.8	9.4
Cc1ccc(-c2nc(NC(=O)c3c(F)cccc3F)sc2C)cc1Cl	36.5*	23.2	9.1	23.8
O=c1[nH]c2c(cc1CNc1ccc(Cl)cc1)c(-c1cccc(F)c1)nn2-c1ccccc1	37.7*	-61.6	-16.4	-8.7
CN(C)S(=O)(=O)Oc1ccc(C(=O)Nc2ccc(F)cc2)cc1	40.4*	40.9*	31.8*	20.4
O=C(Cc1ccc(F)cc1)N[C@@H]1CC[C@@H]2C[C@@H]1[C@@H](O)CO2	-7.4	-6.0	-11.3	-2.2
CCN1CCN(c2ccc(NC(=O)c3ccc(OC)cc3)cn2)C1=O	21.9	8.5	45.2*	12.3
Cc1ccccc1CSCC(=O)Nc1ccc2[nH]c(=O)[nH]c2c1	45.2*	41.9*	32.3*	-0.2
O=C(COC(=O)C1CCCCC1)Nc1ccc(Oc2ccccc2)cc1	31.4*	28.3	11.1	11.1
Cc1ccc(C(=O)Nc2c(-c3ccc(C)cc3)c(=O)c3ccccc3n2C)cc1	9.4	·	·	-0.9
COc1ccc(C2C3=C(CC(c4ccc(C)cc4)CC3=O)Nc3ccccc3N2C(=O)c2ccccc2)cc1 (stereo unspecified)	23.4	11.7	12.8	24.4
Cc1ccc(S(=O)(=O)N2CCOCC2)cc1C(=O)OCc1cc(=O)oc2c(C)c(C)ccc12	-6.1	10.8	11.4	9.4
Cc1nn(-c2nc3ccccc3o2)c2c1C(c1ccc(F)c(F)c1)CC(=O)N2 (stereo unspecified)	0.9	20.0	8.1	-0.5
O=C(CCN1C(=O)c2cccnc2Sc2ccccc21)NC1CCCCCC1	·	19.9	8.0	13.0
C=C(CCC=C(C)C)[C@H]1CC[C@]2(C)[C@@H]1CC[C@@H]1[C@@]3(C)CCC(=O)C(C)(C)[C@@H]3CC[C@]12C	40.5*	31.4*	16.1	10.4
O=C1CCCC[C@]2(CN(Cc3cccc(Oc4ncccn4)c3)C[C@H]2c2ccccn2)N1	13.6	22.4	22.1	17.6
Cc1ccc(C(=O)N[C@@H](C)c2nnc3ccccn23)cc1	2.1	10.7	20.3	-7.3
CC1(C)Cc2c(sc3nc(SCC(=O)Nc4ccc(Br)cc4)nc(N)c23)CO1	-25.2	-19.9	-7.0	-9.7
O=C(Cc1ccccc1C(=O)O)Nc1cccc2ccccc12	25.8	-116.8	-23.1	71.4*
